# Most compounds without a hit are left out; they make up all but 22% or so of the library.
# CYP2C9 act – CYP2C9 (human) activation; P11712; recombinant CYP2C9, luciferin-H conversion, luminescence; stronger effect = higher value; factor 1 = untreated enzyme, 0 = blocked; activation factor at 5 µM; 1.4% of 96,000 active; AID 1024;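 active = activation factor of 2 or more for CYP2C9 at a 5 µM dose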
# Target sequence (P11712 whole entry, looked up): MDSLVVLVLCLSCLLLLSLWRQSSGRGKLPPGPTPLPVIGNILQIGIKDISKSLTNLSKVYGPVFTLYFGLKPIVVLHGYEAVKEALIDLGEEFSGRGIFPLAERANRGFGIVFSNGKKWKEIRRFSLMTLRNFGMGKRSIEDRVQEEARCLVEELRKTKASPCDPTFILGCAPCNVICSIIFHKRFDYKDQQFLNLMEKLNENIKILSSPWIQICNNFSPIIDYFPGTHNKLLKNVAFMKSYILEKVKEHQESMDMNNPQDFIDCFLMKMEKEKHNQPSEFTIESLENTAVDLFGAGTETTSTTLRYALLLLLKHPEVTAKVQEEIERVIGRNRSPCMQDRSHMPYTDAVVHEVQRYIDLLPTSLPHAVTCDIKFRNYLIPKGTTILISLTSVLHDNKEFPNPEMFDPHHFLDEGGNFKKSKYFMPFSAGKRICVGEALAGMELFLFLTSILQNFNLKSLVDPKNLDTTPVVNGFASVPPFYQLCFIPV
# CYP2C19 act – cytochrome P450 2C19 (human) activation | recombinant CYP2C19, luciferin-H EGE luminescence; stronger effect = higher value; 0 = fully inhibited enzyme, 1 = untreated enzyme | activation factor at 5 µM | P33261 | 96,000 tested, under 10 active;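 active = activation factor of at least 2 at 5 µM in the primary screen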
# CYP2C19 inhib – blocks human cytochrome P450 2C19. P33261. CYP2C19 Supersomes, luciferin-H EGE luminescence, 30 min. inhibition, % at 5 µM. 21% of 96,000 active. AID 778;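 active = CYP2C19 inhibition above a set limit at 5 µM in the primary screen, cut at about 50% in these data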
# cytoskel mod – modifiers of cytoskeleton assembly; HUVEC TNFa F-actin phalloidin imaging, high content; inhibition, % at 2 µM; 0.18% of 91,000 active; AID 836;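 active = inhibition above the batch mean plus 3 SD and confirmed as a hit by visual image inspection, cut at about 30% in these data, passing the limit was not always enough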
# E-sel TNF inh – TNF alpha driven E-selectin expression inhibition; inhibition, % at 2 µM; 0.71% of 120,000 active; HUVEC TNFa-induced E-selectin immunofluorescence, high content; AID 1246;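 active = inhibition above the batch mean plus 3 SD, and confirmed as a hit on visual image review, cut at about 43% in these data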
# CYP2C9 inhib – blocks human cytochrome P450 2C9; P11712; CYP2C9 Supersomes, luciferin-H conversion, luminescence; inhibition, % at 5 µM; 20% of 96,000 active;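 active = blocking of liver enzyme CYP2C9 beyond about 50% at 5 µM, limit read from the data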
# Hits are given with their value; n = inactive; x = not tested or not shown.
SMILES,CYP2C9 act,CYP2C19 act,CYP2C19 inhib,cytoskel mod,E-sel TNF inh,CYP2C9 inhib
CC1=C(C(=O)Nc2ccccn2)C(c2ccc(F)cc2)n2ncnc2N1 (stereo not given),n,n,n,n,n,n
Cc1cc(C)nc(NS(=O)(=O)c2cccs2)c1,x,x,x,x,n,x
N#CC1=C(N)N(c2ccccc2)C(c2cccc([N+](=O)[O-])c2)C1(C#N)C#N (stereo not given),n,n,n,n,n,53.4
O=C(Nc1cccc(-c2cnc3ccccc3n2)c1)c1cccc(NC(=O)c2ccco2)c1,n,n,69.3,n,n,75.4
CC(C)c1ccc(Oc2cccc(C(=O)/C(C#N)=C/N(C)C)c2)cc1,n,n,98,n,n,85
CCOC(=O)c1nnn(-c2nonc2-c2ccccc2)c1C,n,n,n,n,n,n
COc1cc(/C=N/NC(=O)Cn2nc([N+](=O)[O-])cc2C)cc(Br)c1OCc1ccccc1,n,n,59,n,n,74
CCC(=O)Nc1nc(-c2ccc3c(c2)OCCO3)cs1,n,n,n,n,x,n
O=C(CC(c1ccccc1)c1cc(Br)ccc1O)NCCN1CCOCC1 (stereo not given),n,n,85,n,n,56
Cc1nc(Nc2ccncc2)c2oc3ccccc3c2n1,n,n,n,n,n,n
COc1ccc2cc(CCNC(=O)C(C)(C)C)c(=O)[nH]c2c1,n,n,n,x,n,n
O=C(O)C1CCCN1c1ncnc2ccccc12 (stereo not given),n,n,n,n,n,n
CC1CN(c2nc3c(c(=O)n(C)c(=O)n3C)n2Cc2c(F)cccc2Cl)CC(C)O1 (stereo not given),n,n,n,x,n,59
N#Cc1nc(-c2cccc(Cl)c2)oc1NCc1cccnc1,n,n,95,n,n,94
CCOc1ccc(N2C(=O)/C(=C/c3cc(OC)c(OC)c(OC)c3)N(CC(=O)OC)C2=S)cc1,n,n,54,n,n,n
CN(C)c1ccc(C(CC(=O)c2ccccc2)C2CCCCC2=O)cc1 (stereo not given),x,x,x,x,n,x
COc1ccc(N=Cc2cc3c(cc2O)OC(N)=C(C#N)C3c2ccccc2)cc1 (stereo not given),x,x,x,x,n,x
Cc1ccc(C(=O)NCCSc2ccc(Cl)cc2)cc1S(=O)(=O)Nc1ccccc1,n,n,n,n,n,52
Cc1cc(N2CCCC(C(=O)Nc3ccc4c(c3)CCC4)C2)n2ncnc2n1 (stereo not given),n,n,n,n,n,n
O=C(CCCn1c(=S)[nH]c2ccccc2c1=O)N1CCCCC1,n,n,81,n,n,n
COc1ccc(OC)c(NC(=O)Nc2ccc(Cl)cc2)c1,n,n,n,n,n,n
CC(C)Cn1c(N2CCN(C(=O)c3cccs3)CC2)nc2ccccc21,n,n,n,n,n,n
CC(Oc1ccccc1)c1ccnn1S(C)(=O)=O (stereo not given),n,n,n,n,n,n
COC(=O)c1ccc(OC(=O)c2ccc(OC)c(OC)c2)c(OC)c1,n,n,n,n,x,n
COC(=O)CSC(C(=O)Nc1ccc(C)c(C)c1)c1ccccc1 (stereo not given),n,n,92,n,n,60
SMILES,CYP2C9 act,CYP2C19 act,CYP2C19 inhib,cytoskel mod,E-sel TNF inh,CYP2C9 inhib
CCOC(=O)CSc1nnc(NCC(=O)OC)c(=O)[nH]1,n,n,n,n,n,n
CCOC(=O)c1c(C)c(C(=O)N2CCCCCC2)c(C)n1CC,n,n,67,x,n,n
CSc1cccc(NS(=O)(=O)c2ccccc2)c1,n,n,n,n,n,66
CC1CC(C(F)(F)F)n2ncnc2N1 (stereo not given),n,n,n,n,x,n
CCc1cccc2c(C#N)cn(CC(=O)NCc3ccco3)c12,n,n,51,n,n,n
COc1ccc(OCC(=O)Nc2ccc3oc(-c4ccncc4)nc3c2)cc1,x,x,x,x,n,x
C=CCOc1ccccc1CNn1nnnc1N,n,n,n,n,n,n
N=c1c2c3c(sc2ncn1CCN1CCOCC1)CCCCC3,n,n,n,n,n,n
CC(Oc1ccccc1)C(=O)Nc1ccccc1O (stereo not given),n,n,87,n,n,87
O=C(OCc1ccc2c(c1)OCO2)c1cccc(S(=O)(=O)N2CCCCC2)c1,n,n,92.5,n,n,99.3
COc1cc2cc(C(=O)O)[nH]c2c(OC)c1OC,n,n,n,n,n,n
CCOc1ccc2[nH]c(=O)c(CN(C(=O)N3CCOCC3)C3CC3)cc2c1,n,n,n,x,x,n

# Assay outcomes: PubChem BioAssay, several laboratories
